Vaccinia Venus = vaccinia inhibition (Venus reporter) | 0.46% of 330,000 active | Potency, µM (top dose mostly 36.5 µM), usual class: inhibitors | Vaccinia virus Venus reporter expression, fluorescence; calls by dose curve; tested in A549 cells; further: nearly all actives have a fitted effect of over 30% in size
AMA1 RON2 block = disrupts binding of P. falciparum AMA1 to RON2. AlphaScreen AMA1-biotinylated RON2 peptide binding. Potency, µM (highest dose often 58.2 µM), actives largely listed as inhibitors. 0.2% of 360,000 active. AID 720542; further: nearly all actives have a fitted effect of over 45% in size
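AMA1 (3D7) with his tag at 25 nM final met compounds first, then biotinylated RON2 peptide at 25 nM; detection used donor plus acceptor beads, 10 µg/mL apiece, read by AlphaScreen after 30 min at room temperature.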
Pf growth 48h = inhibits P. falciparum growth in the first generation, 48 h | 5.9% of 310,000 active | P. falciparum luciferase growth in erythrocytes, 48 h | Potency, µM (doses to about 28.7 µM), most hits filed as inhibitors | AID 504832
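Growth was read as firefly luciferase luminescence after a 48 h, 37 C, 5% CO2 exposure of compounds to reporter-bearing P. falciparum cultures (0.1% parasitemia, 2% hematocrit final) in Albumax-supplemented RPMI 1640.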
VACV mCherry inh = vaccinia inhibition (mCherry reporter). Vaccinia virus mCherry reporter infection, fluorescence. Potency, µM (series often up to 36.5 µM), actives largely listed as inhibitors. 0.63% of 310,000 active. AID 720579; calls by dose curve; tested in A549 cells; further: nearly all actives have a fitted effect of over 35% in size
Pf growth 96h = P. falciparum growth inhibition at 96 hours | P. falciparum luciferase reporter growth, 96 h | Potency, µM (doses to about 28.7 µM), usual class: inhibitors | 6.9% of 320,000 active | AID 504834
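Parasite growth measured via integrated firefly luciferase reporter in P. falciparum. Infected erythrocytes at 2% hematocrit, 0.05% parasitemia final were treated 96 hours at 37 C under 5% CO2, and luminescence was read.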
Hits are given with their value; . = inactive; ? = inconclusive; / = no result shown; [ ] = remark or other dose. Shown are actives, neighbours in structure and some others; about 8.7% of the full set was active somewhere. Unless noted, the call rests on the fitted dose curve; in most records, active means well fitted curve in the direction sought with a large enough effect; inconclusive means small, poorly fitted or top-dose-only effect, or another doubt; inactive means no such curve, though single readings can be large; an effect the other way counts as inactive or inconclusive.

SMILES	Vaccinia Venus	AMA1 RON2 block	Pf growth 48h	VACV mCherry inh	Pf growth 96h
COc1ccc(CNC(=O)C(=O)NCC(c2ccco2)N2CCOCC2)cc1 (stereo not drawn)	.	.	.	.	7.38µM
CCC(=O)c1ccc(OCC(O)CNCCc2ccc(Cl)cc2)cc1 (stereo not drawn)	/	.	12µM	/	?
CCOc1cc2c(cc1OCC)-n1cccc1C(c1ccc(C)cc1C)NC2 (stereo not drawn)	.	?	?	?	.
O=C(NCC(c1ccco1)S(=O)(=O)c1cccs1)c1ccc(C(F)(F)F)cc1 (stereo not drawn)	.	/	/	.	/
CCn1c(SCc2ccc(C#N)cc2)nnc1-c1ccc(S(=O)(=O)N2CCCCC2)cc1	/	.	1.47µM	/	.
COC(=O)C1=C(c2ccc(F)cc2OCc2ccccc2)C[C@@H]2CC[C@H]1N2C	.	.	?	.	?
COc1cccc(CNC(=O)c2ccc3nc(CCc4ccccc4)oc3c2)c1OC	.	/	/	.	/
O=C(N1CCCCC1)C1(c2ccccc2)CCOCC1	.	.	.	/	12µM
Cc1cccc(-n2c(-c3ccccc3)cn3c4c(=O)[nH]c(=O)n(C)c4nc23)c1	.	/	/	.	/
O=C(CN1CCSC1=NCc1ccccc1)c1ccc(Cl)c(Cl)c1	.	.[2.32 µM]	?	.	9.3µM
CCc1cc2c(cc3c(=O)n(CCCC(=O)NCc4ccccc4Cl)nc(CC)n32)s1	.	/	/	.	/
Cc1ccc(-c2cccc(CN3CCN(C4CCN(C(C)C)CC4)C(CCO)C3)c2)o1 (stereo not drawn)	/	.	10µM	/	.
CCN(CC)C1CCN(Cc2c(C(=O)N3CCCCCCC3)nc3ccc(Cl)cn23)C1 (stereo not drawn)	.	.	?	.	11.7µM
CCOC(=O)C1CCN(C(=O)COc2ccc(N(C)S(=O)(=O)c3ccc(C)cc3)cc2)CC1	.	.	.	.	.
COc1ccc(C(=O)OCc2cc(=O)n3nc(-c4cccs4)sc3n2)cc1	.	/	/	.	/
COc1ccc(C(=O)N/N=C/C23CC[C@@H](O)CC2(O)CC[C@@H]2[C@@H]3CCC3(C)C(C4=CC(=O)OC4)CCC23O)cc1 (stereo partly drawn)	/	.	.	/	.
O=C(CS(=O)(=O)c1cccc2nsnc12)NCc1ccccc1Cl	.	/	/	.	/
CC(C)CCC1(CCNC(C)c2cccs2)CCOC(C)(C)C1 (stereo not drawn)	.	.	?	?	13.1µM
COc1ccc(NS(=O)(=O)c2cccc(C(=O)NCC(c3ccco3)N3CCCCC3)c2)cc1 (stereo not drawn)	.	.	?	?	?
COc1ccc(S(=O)(=O)N2CCC(c3nnnn3-c3ccccc3)CC2)cc1OC	.	/	/	.	/
Cc1ccc(C(=O)N/N=C(/CC(=O)c2cccs2)C(F)(F)F)cc1	.	.	.	.	.
CCOC(=O)c1c(CN2CCN(CCO)CC2)n(C)c2cc(Br)c(OC)cc12	/	.	10µM	/	.
O=C(CCC1CCCCC1)NC1=NCCS1	.	.	.	.	10µM
O=C(COc1cc2oc(=O)c3c(c2cc1Cl)CCC3)NCCCN1CCCC1=O	/	.	?	/	13µM
COC(=O)C1=C(c2ccc(F)cc2OCc2ccccc2)C[C@@H]2CC[C@H]1N2C(=O)NCCc1ccc(F)cc1	?	.	11.7µM	?	?
SMILES	Vaccinia Venus	AMA1 RON2 block	Pf growth 48h	VACV mCherry inh	Pf growth 96h
Cc1cc(C)cc(SCc2noc(C(=O)NCCCN3CCOCC3)c2C(=O)NCCCN2CCOCC2)c1	?	.	9.28µM	.	?
CCC/C(O)=C1\C(=O)CCCC1=NC(C)C(=O)O (stereo not drawn)	.	.	?	.	3.7µM
CCO/C(C)=N/n1c2nc3ccccc3nc2c2c(=O)n(CC(C)C)c(C)nc21	.	.	2.94µM	.	2.33µM
O=C(N/N=C(\CC(=O)c1cccs1)C(F)(F)F)c1ccncc1	.	.	0.23µM	?	?
O=C1CS(=O)(=O)C2(C(=O)N(Cc3ccccc3)c3ccccc32)N1c1ccccc1 (stereo not drawn)	.	/	/	.	/
COC(=O)C1=C(c2ccc(F)cc2OCc2ccccc2)C[C@@H]2CC[C@H]1N2C(=O)NCCOc1ccccc1Cl	?	.	2.62µM	.	?
CC1=C(O)C(=O)C=C2C1=CC=C1[C@]2(C)CC[C@@]2(C)C3C[C@](C)(C(=O)O)CC[C@@]3(C)CC[C@@]12C (stereo partly drawn)	11.2µM	/	/	14.1µM	/
COc1cccc(OCC(O)CNC(C)c2ccccc2)c1 (stereo not drawn)	/	.	.	/	?
O=C(NC1CCCCC1)C(c1ccc2ncccc2c1)N(Cc1ccc(F)cc1)C(=O)c1ccc2c(c1)OCCO2 (stereo not drawn)	.	.	?	.	10µM
C=CC[n+]1c(C)csc1Nc1ccc(C(=O)O)cc1	/	.	.	/	.
Cc1ccc(C(=O)Cn2nnc3ccccc32)cc1	.	.	.	/	11.7µM
CCN1CCc2c(sc(NC(=O)COc3ccccc3)c2C(=O)OC)C1	/	.	15µM	/	.
CCN(Cc1ccccc1)S(=O)(=O)c1ccc2c(c1)NC(=O)CC(=O)N2	/	.	.	/	.
CN(C)S(=O)(=O)c1ccc2c(c1)C(=NO)c1cc(S(=O)(=O)N(C)C)ccc1-2	.	.	.	.	2.62µM
CCCc1c(C)c2cc(C)ccc2[nH]c1=O	.	.	.	?	9.3µM
CCOC(=O)c1cc2[nH]c3ccccc3c2[n+](-c2ccc([N+](=O)[O-])cc2)c1C	.	.	2.62µM	.	?
Cc1ccc2nc(C)cc(N/N=C/c3ccccc3O)c2c1	/	.	.	/	.
Cc1ccc(N2CC(c3nnc(Cc4ccc(Cl)cc4)o3)CC2=O)cc1 (stereo not drawn)	.	/	/	.	/
COc1ccc(NC(=O)Cc2c(C(=O)O)[nH]c3ccccc23)cc1OC	.	/	/	.	/
COC(=O)C1CCN(C(=O)COc2ccc(N(C)S(=O)(=O)c3ccc(C)cc3)cc2)CC1	.	.[11.6 µM]	13µM	.	?
CC(C)N(C(=O)CSc1nnc(NC(=O)c2cccs2)s1)C(C)C	/	.	?	/	10µM
O=S(=O)(CC(c1ccccc1)N1CCCCC1)c1ccc(Cl)cc1 (stereo not drawn)	.	.	.	.	.
CCCCCCC[n+]1c(/C=C/c2ccc(N(C)C)cc2)sc2ccccc21	.	/	/	?	/
CCOc1ccc(-c2nc(SCC(=O)NCCOC)c(-c3ccc(OC)c(OC)c3)[nH]2)cc1	.	/	/	.	/
CC(Oc1ccc(Cl)cc1Cl)C(=O)NNC(=O)c1cccnc1 (stereo not drawn)	/	.	.	/	.
CN1C(=O)C(O)(CC(=O)c2ccccc2O)c2cc(Br)ccc21 (stereo not drawn)	.	.	?	.	1.17µM
Cn1c(=NC(=O)c2ccc(S(=O)(=O)N3CCCc4ccccc43)cc2)sc2cc(S(C)(=O)=O)ccc21	.	.	?	.	?
COc1ccc(NC(=O)C(NS(=O)(=O)c2ccc3c(c2)CCCC(=O)N3)C(C)C)c(OC)c1 (stereo not drawn)	.	/	/	.	/
CCCN1CCc2c(sc(NC(=O)c3ccc(S(=O)(=O)N4CCCC4)cc3)c2C(N)=O)C1	/	.	9.3µM	/	?
Cc1ccc(CN2C3CCCC2CC(NC(=O)c2ccc(F)cc2)C3)cc1 (stereo not drawn)	.	.	10µM	.	.

Screening results (PubChem BioAssay)
